From PubChem
Shiga inhibitor = blocks Shiga toxin action in Vero cells. Vero cells, Shiga toxin protein synthesis inhibition reporter. inhibition, % at 38.7 µM. actives 9.2% (n = 290,000). AID 2315; in the data active = inhibition mostly above about 28%, no sharp cut-off; inactive = mostly below about 43%; note: 0% is about no effect
CHX counter = affects cycloheximide protein synthesis inhibition readout, counter-screen | actives 12% (n = 300,000) | cell reporter, cycloheximide protein synthesis inhibition counterscreen | max response, %; in the data active = max response mostly above about 13%, no sharp cut-off; inactive = mostly below about 14%; note: read at 38.3 µM for the half of the compounds with a filed dose; 0% is about no effect
NS1 inh = blocks influenza NS1 protein function | Potency, µM (titrated, usually from 46.1 µM), without a hit: at the top dose activity, positive = more growth | AID 2326 | actives 0.4% (n = 270,000); calls by dose curve; note: potency is the fitted concentration of half-maximal effect; actives are rising curves; nearly all actives have a fitted effect of over 50% in size
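Compounds were scored for reversing the slow growth caused by influenza A NS1 in S. cerevisiae, measured by optical density at 600 nm. Assay medium contained 2% galactose at pH 6.0; NS1-free yeast of the same strain were the positive control.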
Pf growth 96h = P. falciparum growth inhibition at 96 hour, primary screen for plastid delayed-death inhibitors | P. falciparum luciferase reporter growth, 96 h | Potency, µM (doses to about 28.7 µM), without a hit: top-dose activity change, negative = inhibition, hits mostly inhibitors | actives 6.9% (n = 320,000); note: potency is the fitted concentration of half-maximal effect; % is set by controls: 0 for no effect and ±100 for the full control effect
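Delayed-death screen, second-generation endpoint: infected erythrocytes, 2% hematocrit, 0.05% parasitemia final; 96 hours at 37 C, 5% CO2; luciferase detection reagent; luminescence decrease equals reduced growth.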
FBPA Giardia inh = Giardia lamblia aldolase inhibition. A8B2U2. purified Giardia FBPA. Potency, µM (titrated, usually from 59.6 µM), for the others: at the highest dose activity, negative = inhibition, actives largely listed as inhibitors. actives 0.71% (n = 290,000). AID 2451; note: potency is the fitted concentration of half-maximal effect; % is set by controls: 0 for no effect and ±100 for the full control effect; nearly all actives have a fitted effect of over 55% in size
Target sequence (A8B2U2 whole entry, looked up): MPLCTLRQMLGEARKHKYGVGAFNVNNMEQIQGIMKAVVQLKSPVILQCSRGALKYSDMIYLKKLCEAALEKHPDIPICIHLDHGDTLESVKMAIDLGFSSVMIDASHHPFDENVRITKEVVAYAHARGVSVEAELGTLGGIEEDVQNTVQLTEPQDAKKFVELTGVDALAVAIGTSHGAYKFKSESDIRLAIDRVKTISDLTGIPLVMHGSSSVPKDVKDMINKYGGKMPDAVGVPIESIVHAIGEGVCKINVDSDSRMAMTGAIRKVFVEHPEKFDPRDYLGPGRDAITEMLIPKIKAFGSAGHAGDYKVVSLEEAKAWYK
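Giardia FBPA (40 nM reagent) was preincubated 10 min at RT with compound (up to 57.5 uM final), then substrate plus GAPDH/TPI/NAD/arsenate coupling system with diaphorase/resazurin was added; resorufin fluorescence (525/598 nm) was read after 20 min.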
Pf growth 48h = P. falciparum growth inhibition at 48 hours (one generation) | actives 5.9% (n = 310,000) | AID 504832 | P. falciparum luciferase growth in erythrocytes, 48 h | Potency, µM (highest dose often 28.7 µM), without a hit: at the top dose activity change, negative = inhibition, hits mostly inhibitors; note: potency is the fitted concentration of half-maximal effect; % is set by controls: 0 for no effect and ±100 for the full control effect
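Luciferase-expressing P. falciparum in infected erythrocytes (2% hematocrit, 0.1% parasitemia final) in RPMI 1640/0.5% Albumax were exposed to compound for 48 hours at 37 C, 5% CO2; growth read as luminescence.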
* marks the source's active call; other numbers are inactive results. Shown are actives, neighbours in structure and some others; about 21% of the full set was active somewhere. Unless noted, calls come from the whole dose curve; as a rule, active = well fitted curve in the direction sought with a large enough effect; inconclusive = small, poorly fitted or top-dose-only effect, or another doubt; inactive = no such curve, though single readings can be large; an effect the other way counts as inactive or inconclusive.

COc1ccccc1C(=O)NC(=O)COC(=O)c1nc2nc(C)cc(C)n2n1 was read as Pf growth 96h 11% and Pf growth 48h 2%.
For COc1ccc(/C(N)=N/OC(=O)c2ccc3c(c2)OCO3)cc1 the results were Shiga inhibitor 46*, CHX counter 52*, NS1 inh -29%, Pf growth 96h 9%, FBPA Giardia inh -4% and Pf growth 48h inconclusive.
For O=C(c1ccco1)N1CCCN(Cc2nc(Cc3ccccc3)no2)CC1 the results were Shiga inhibitor -15, CHX counter 0, NS1 inh 1%, Pf growth 96h 4%, FBPA Giardia inh 1% and Pf growth 48h -7%.
`Cc1ccc(C)c(NC(=O)CCN2CCc3ccccc3C2)c1` gave Shiga inhibitor -11, CHX counter -5, NS1 inh 4%, Pf growth 96h 0%, FBPA Giardia inh inconclusive and Pf growth 48h 13µM*.
`CC(C)NC(=O)c1ccc(N2CCOCC2)nc1` gave Shiga inhibitor 5, CHX counter 9, NS1 inh -7%, Pf growth 96h 5% and FBPA Giardia inh -30%.
For Cc1c(OCC(F)(F)F)ccnc1CSc1nc2ccccc2[nH]1 the results were Shiga inhibitor 132*, CHX counter 54*, NS1 inh -11%, Pf growth 96h inconclusive, FBPA Giardia inh -3% and Pf growth 48h inconclusive.
CC(NC(=O)Cc1ccccc1)c1cc2c(cc1Br)OCCCO2 (stereo unspecified) was read as Shiga inhibitor 15, CHX counter -3, NS1 inh -3%, Pf growth 96h 3%, FBPA Giardia inh 13% and Pf growth 48h 8%.
COc1ccc2c(c1)c(CC(=O)Nc1nnc(C3CC3)s1)c(C)n2C(=O)c1ccc(Cl)cc1 was read as Shiga inhibitor -7, CHX counter 8, NS1 inh 2%, Pf growth 96h inconclusive, FBPA Giardia inh -2% and Pf growth 48h inconclusive.
Screening O=S(=O)(c1ccc(Cl)cc1)N1CCN(S(=O)(=O)c2ccc3c(c2)OCCO3)CC1 returned Shiga inhibitor -7 and CHX counter -8.
COc1ccc(Br)cc1C(=O)NC(=S)Nc1ccc(CN2CCOCC2)cc1 was read as Shiga inhibitor 3, CHX counter 10, NS1 inh -32%, Pf growth 96h 4.7µM* and Pf growth 48h inconclusive.
COc1ccc2cc(C(c3nnnn3Cc3ccc(F)cc3)N3CCCCCC3)c(=O)[nH]c2c1 (stereo unspecified) was read as Shiga inhibitor 35, CHX counter -2, NS1 inh -12%, FBPA Giardia inh inconclusive and Pf growth 48h 12µM*.
For CCOC(=O)C(CC)(CC)C(=O)/C=C/c1ccc(Br)cc1 the results were Shiga inhibitor 1, CHX counter 0, NS1 inh -17%, Pf growth 96h inconclusive, FBPA Giardia inh 0% and Pf growth 48h 15µM*.
`COc1cc(/C=C/c2nc3ccccc3s2)cc(OC)c1O` gave Shiga inhibitor 78*, CHX counter 41*, Pf growth 96h inactive, FBPA Giardia inh -17% and Pf growth 48h 304%.
Screening CN1CCC(=NNC(=O)c2cc(-c3ccc(Cl)cc3)n[nH]2)CC1 returned Shiga inhibitor 13, CHX counter 11, NS1 inh 7%, Pf growth 96h 2%, FBPA Giardia inh -2% and Pf growth 48h -11%.
For Cc1cc(OCc2nc(-c3cccnc3)no2)c(C)cc1Br the results were Shiga inhibitor 7, CHX counter -3, NS1 inh inconclusive, Pf growth 96h -33%, FBPA Giardia inh 15% and Pf growth 48h 23%.
N#CC(=C1CCCC1)c1nc(-c2ccccc2)cs1 was read as Shiga inhibitor 103*, CHX counter 54*, NS1 inh -6% and Pf growth 48h 158%.
Screening O=c1c(-c2cccc(F)c2)nc2cncnc2n1Cc1ccccc1 returned FBPA Giardia inh -4%.
Screening Cn1nc(C(=O)Nc2ccc(S(=O)(=O)N3CCCC3)cc2)ccc1=O returned Shiga inhibitor -9, CHX counter -1, NS1 inh -3%, Pf growth 96h -19%, FBPA Giardia inh 0% and Pf growth 48h -18%.
Screening C=CCn1c(O)c(N=NC(=S)Nc2cccc(C)c2)c2ccccc21 returned Shiga inhibitor 32, CHX counter 5, NS1 inh inconclusive, Pf growth 96h -23%, FBPA Giardia inh -21% and Pf growth 48h 1.9µM*.
`C=C(C)C(=O)OC1(C(F)(F)F)Oc2cc(C)ccc2NC1=O` (stereo unspecified) gave Shiga inhibitor 93*, CHX counter 56*, NS1 inh -37%, Pf growth 96h -5%, FBPA Giardia inh 3% and Pf growth 48h inconclusive.
Cc1cc(C)nc(SCC2COc3ccccc3O2)n1 (stereo unspecified) was read as Shiga inhibitor 79*, CHX counter 24, NS1 inh -68%, Pf growth 96h 87%, FBPA Giardia inh -1% and Pf growth 48h 41%.
O=C(NCCNC(=O)c1ccccc1O)c1ccccc1O was read as CHX counter -2, NS1 inh -19%, Pf growth 96h inconclusive, FBPA Giardia inh -1% and Pf growth 48h 14%.
Screening COc1cc2c(C#N)c(N3CCCC3)nc(N)c2c(N)n1 returned Shiga inhibitor 10, CHX counter 1, NS1 inh inconclusive, Pf growth 96h inconclusive, FBPA Giardia inh 1.3µM* and Pf growth 48h 36%.
CCN(CC)S(=O)(=O)c1cccc(C(=O)OCc2cc(=O)n3nc(C)sc3n2)c1 was read as Shiga inhibitor -17, CHX counter -4, NS1 inh -1%, Pf growth 96h 5.2µM*, FBPA Giardia inh 5% and Pf growth 48h -24%.
`N#Cc1ccc(OCC(O)CN2CCN(C(c3ccccc3)c3ccccc3)CC2)cc1` (stereo unspecified) gave Shiga inhibitor -6, CHX counter -4, NS1 inh -23%, Pf growth 96h 12µM*, FBPA Giardia inh 7% and Pf growth 48h inconclusive.
Screening Cc1ccc(S(=O)(=O)N(C(=N)N)c2nc(N(C)C)nc(N(C)C)n2)cc1 returned Shiga inhibitor -7, CHX counter -4, NS1 inh 0%, Pf growth 96h inconclusive, FBPA Giardia inh -4% and Pf growth 48h inconclusive.
Cc1nc2cc(-c3cccc(F)c3)nn2c(C)c1CCC(=O)N1CCC2(CC1)OCCO2 was read as Shiga inhibitor 2, CHX counter -2, NS1 inh -12%, Pf growth 96h inconclusive, FBPA Giardia inh 12% and Pf growth 48h inconclusive.
Screening Cc1ccc(C(=O)N/N=C\c2cc3c(cc2Br)OCO3)s1 returned Shiga inhibitor 15, CHX counter -1, NS1 inh 0%, Pf growth 96h inconclusive, FBPA Giardia inh 2% and Pf growth 48h inconclusive.
`Cc1cccc(C(=O)Oc2ccc(/C=N/NC(=O)c3ccc(O)cc3)cc2)c1` gave Shiga inhibitor 29, CHX counter 25*, NS1 inh -12%, Pf growth 96h 16%, FBPA Giardia inh 1% and Pf growth 48h inconclusive.
CCOC(=O)c1c(CN2CCCCC2)n(C)c2cc(Br)c(O)c(CN(C)C)c12 was read as Shiga inhibitor 13, CHX counter -2, NS1 inh -4%, Pf growth 96h 12µM* and FBPA Giardia inh -11%.
